Experimental data taken from PubChem BioAssay (NCATS).
Inconclusive results are not listed. A call without a number means that no potency is given here. Active and inactive are the calls of the source. Calls follow the shape of the dose curve; as a rule, active = well fitted curve in the direction sought with a large enough effect; inconclusive = small, poorly fitted or top-dose-only effect, or another doubt; inactive = no such curve, though single readings can be large; an effect the other way counts as inactive or inconclusive.

Columns and labels:
[1] = biological target: Aldehyde dehydrogenase, mitochondrial (Homo sapiens) (UniProt P05091); test: qHTS for Inhibitors of the Aldehyde Dehydrogenase Family (ALDH2) Primary screen (AID 2061308); also: nearly all actives have a fitted effect of over 55% in size
[2] = biological target: Retinaldehyde dehydrogenase 3 (Homo sapiens) (UniProt P47895); test: qHTS for Inhibitors of the Aldehyde Dehydrogenase Family (ALDH1A3) Primary screen (AID 2061315)

Row | SMILES | Potency [1] | Potency [2]
1 | CCN(CC)CCCCn1c(-c2ccccc2)nc2c(N3CCOCC3)nc(C)nc21 | inactive | inactive
2 | CC(OC(=O)c1ccc(S(C)(=O)=O)c([N+](=O)[O-])c1)C(=O)NC1C2CC3CC(C2)CC1C3 (stereo unspecified) | inactive | inactive
3 | Cc1ccc(C2N=C(Nc3nc4ccccc4o3)NC3=C2C(=O)CCC3)s1 (stereo unspecified) | inactive | inactive
4 | O=C(Nc1cccnc1)c1cccs1 | inactive | inactive
5 | COCCN(CCOC)c1nc(C)nc2c1nc(-c1ccccc1)n2CCN1CCCC1 | inactive | inactive
6 | NCCC(=O)Nc1cccc(-c2nn3c(=O)cc(N4CCNCC4)nc3s2)c1 | inactive | inactive
7 | NCCCCC(=O)Nc1ccc(Cl)cc1C(=O)c1ccc[nH]1 | inactive | inactive
8 | CCn1cnc2c(NCc3cccnc3)nc(C#N)nc21 | inactive | inactive
9 | O=C(/C=C/c1ccc(OC(F)(F)F)cc1)Nc1cccc([S+](=O)([O-])Nc2ccccc2F)c1 | inactive | inactive
10 | COc1ccc(OC)c(NC(=O)C(OC(=O)CNC(=O)c2ccccc2)c2ccccc2)c1 (stereo unspecified) | inactive | inactive
11 | Fc1ccc(Nc2nc(-c3ccncc3)nc3ccccc23)cc1F | inactive | inactive
12 | Cc1ccc([S+](=O)([O-])n2cc(-c3ccc(-c4ccccc4)cc3)c3ccccc32)cc1 | inactive | inactive
13 | NC(=O)c1c(NC(=O)c2ccncn2)sc2c1CCCC2 | inactive | inactive
14 | O=C(Nc1nnc(-c2ccncc2)s1)NC12CC3CC(CC(C3)C1)C2 | inactive | inactive
15 | O=S(=O)(c1cccc2ccccc12)n1ccc2ccc(N3CCN4CCCC4C3)cc21 (stereo unspecified) | inactive | inactive
16 | O=C(Nc1ncc(Cc2ccc(C(F)(F)F)cc2)s1)c1cccc(-c2ccccc2)c1 | inactive | inactive
17 | Cc1cc2c(s1)c1cnn(Cc3ccc(F)cc3)c(=O)c1n2C | inactive | inactive
18 | Cc1cc(-c2nc(Nc3ccc(F)c(F)c3)c3ccccc3n2)ccn1 | inactive | inactive
19 | O=C(COC(=O)CNC(=O)c1ccccc1)Nc1cc(C(F)(F)F)ccc1Cl | inactive | inactive

Row | SMILES | Potency [1] | Potency [2]
20 | Cc1cc2c(s1)c1cnn(Cc3cc(F)c(F)c(F)c3)c(=O)c1n2C | inactive | inactive
21 | COc1ccc(-c2ccc3ncnc(NCC4CCCO4)c3c2)cc1OC (stereo unspecified) | inactive | inactive
22 | O=C(Nc1ccc(S(=O)(=O)Nc2nccs2)cc1)c1ccnc2ccccc12 | inactive | inactive
23 | O=S(=O)(NCC1CCC(NS(=O)(=O)c2c(F)cccc2F)CC1)c1ccc2c(c1)OCCO2 (stereo unspecified) | inactive | inactive
24 | O=C(COC(=O)CNC(=O)C1CCCCC1)Nc1cc(C(F)(F)F)ccc1Cl | inactive | inactive
25 | CCCn1c(-c2ccc(F)cc2)nc2c(NCCCCN(CC)CC)nc(C)nc21 | inactive | inactive
26 | COc1cccc(-c2ccc3ncnc(NCc4ccc5c(c4)OCO5)c3c2)c1 | inactive | inactive
27 | O=C(NC1CCCc2c1cnn2-c1ccc(F)cc1F)c1ccc(C2(C(F)(F)F)N=N2)cc1 (stereo unspecified) | inactive | inactive
28 | O=C(/C=C/c1ccccc1)Nc1cccc(S(=O)(=O)Nc2ccccc2F)c1 | inactive | inactive
29 | COc1ccccc1C(=O)NCCc1nc2ccccc2n1CCOc1ccc(C)cc1 | inactive | inactive
30 | CCCCc1ccc(-c2ccc(=O)n(CC(=O)NCCc3ccccc3)n2)cc1 | inactive | inactive
31 | Cc1ccc(-c2ccc(=O)n(CC(=O)NCCc3ccccn3)n2)cc1 | inactive | inactive
32 | O=S(=O)(c1ccc(C(F)(F)F)cc1)N1CCN(S(=O)(=O)c2ccc3c(c2)OCCO3)CC1 | inactive | inactive
33 | Nc1ccc(-c2cccc3c(=O)cc(N4CCOCC4)oc23)cc1 | inactive | inactive
34 | O=S(=O)(Nc1nc(-c2ccccc2C(F)(F)F)nc2ccccc12)c1ccc(-c2ccnc(C(F)(F)F)c2)cc1 | inactive | inactive
35 | CC(=O)O[C@@]12CO[C@@H]1C[C@H](O)[C@@]1(C)C(=O)[C@H](O)C3=C(C)[C@@H](OC(=O)[C@H](O)[C@@H](NC(=O)OC(C)(C)C)c4ccccc4)C[C@@](O)([C@@H](OC(=O)c4ccccc4)C12)C3(C)C (stereo partly specified) | inactive | inactive
36 | COc1ccc(C2Nc3ccccc3C(=O)N2Cc2cccs2)cc1COc1c(C)cc(NC(C)=O)cc1C (stereo unspecified) | inactive | inactive
37 | Cc1ccc(NS(=O)(=O)c2cc3c(cc2Cl)NC(=O)CO3)cc1C | inactive | inactive
38 | O=C(O)c1ccccc1-c1noc(-c2ccccc2F)n1 | inactive | inactive
